{"source": "paper PMC3795721", "about": "“Screening for Protein-DNA Interactions by Automatable DNA-Protein Interaction ELISA”"}
{"target": "AT4G31550 (Arabidopsis thaliana, UniProt Q9SV15 228-325)", "sequence (Q9SV15 228-325)": "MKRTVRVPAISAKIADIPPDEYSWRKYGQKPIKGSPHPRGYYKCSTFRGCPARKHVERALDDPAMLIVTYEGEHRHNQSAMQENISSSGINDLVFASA", "experiment": "DPI-ELISA; DPI-ELISA, streptavidin 384-well plate, 1-2 pmol biotinylated dsDNA per well, crude native E. coli extract, anti-His detection; buffer as in Brand et al. [46],; high values mean tight binding", "conditions": "tags: C-terminal His (pET-DEST42); label: 5' biotin on forward strand; dsDNA, one strand shown", "units": {"binding signal": "absorbance"}}
{"sequence": "AAAAAACCTTCCCCCTCTTCTGCCTTAAAA", "binding signal": "0.665 ± 0.0354"}
{"sequence": "AAAAAATGGAAAGACCTATACCGGTCAAAA", "binding signal": "1.09 ± 0.17"}
{"sequence": "AAAAAAGTACGGATGCCCGCGCGTATAAAA", "binding signal": "0.735 ± 0.205"}
{"sequence": "AAAAAACTGGTGTATCTCCTCAATTAAAAA", "binding signal": "0.635 ± 0.0636"}
{"sequence": "AAAAAACACTTAACTGAGTGGGATTGAAAA", "binding signal": "0.705 ± 0.134"}
{"sequence": "AAAAAATCCTATCTTGGCTTTGGCCTAAAA", "binding signal": "0.65 ± 0.156"}
{"sequence": "AAAAAATGACCAGGCCTCGAGCAAAAA", "binding signal": "0.665 ± 0.0636"}
{"sequence": "AAAAAATCAGTCTGAGACTTACAACTAAAA", "binding signal": "0.84 ± 0.283"}
{"sequence": "AAAAAAAGTTCCAGGTCCGATGCTCAAAAA", "binding signal": "0.805 ± 0.318"}
{"sequence": "AAAAAAATGATTGCCAATGCTCGCAAAAAA", "binding signal": "0.73 ± 0.156"}
{"sequence": "AAAAAATTGCACCTGATACTAGGGTTAAAA", "binding signal": "0.655 ± 0.148"}
{"sequence": "AAAAAAATCATCCTATTGTTGCTGTCAAAA", "binding signal": "0.665 ± 0.12"}
{"sequence": "AAAAAACTGGATGCGCTCACCAGTTAAAAA", "binding signal": "0.52 ± 0.099"}
{"sequence": "AAAAAATAAACGTGTTCATACTTAGTAAAA", "binding signal": "0.61 ± 0.0707"}
{"sequence": "AAAAAAATCTTTGCGTCGAGATTCTTAAAA", "binding signal": "0.59 ± 0.0707"}
{"sequence": "AAAAAAGCTTTCAACATCTGCGTCCAAAAA", "binding signal": "0.42 ± 0.0424"}
{"sequence": "AAAAAATCAAAACAACGATGCCGTTAAAAA", "binding signal": "0.73 ± 0.0849"}
{"sequence": "AAAAAAGTCTAGTCGTAAAAA", "binding signal": "0.595 ± 0.0778"}
{"sequence": "AAAAAAATGATTTGCAGATCTCCGAGAAAA", "binding signal": "0.935 ± 0.488"}
{"sequence": "AAAAAATATCTGATCCAATTTAGGTCAAAA", "binding signal": "1.5 ± 0.0212"}
{"sequence": "AAAAAAACTTTCTATTCTGGATAAGTAAAA", "binding signal": "0.625 ± 0.134"}
{"sequence": "AAAAAAGGACGTCTTCGGTATGAGTGAAAA", "binding signal": "0.815 ± 0.163"}
{"sequence": "AAAAAAGGCTGTGGCCAATGTTCGTAAAAA", "binding signal": "0.55 ± 0.0566"}
{"sequence": "AAAAAAAAATTTCGAGCCTCGGCGTAAAAA", "binding signal": "0.49 ± 0.0849"}
{"sequence": "AAAAAAACTCTAGGTCAATATTATTCAAAA", "binding signal": "3.11 ± 0.636"}
{"sequence": "AAAAAATAATATCGATACTCATGCCCAAAA", "binding signal": "0.685 ± 0.134"}
{"sequence": "AAAAAATCGGTACGCACCCCGGACTCAAAA", "binding signal": "0.73 ± 0.184"}
{"sequence": "AAAAAATGTTGTTGCTGTTGGTCCTAAAAA", "binding signal": "0.695 ± 0.0778"}
{"sequence": "AAAAAAACTCACGGCGTCACTATGGTAAAA", "binding signal": "0.585 ± 0.12"}
{"sequence": "AAAAAAATCCATATTATTGCTACCCGAAAA", "binding signal": "0.595 ± 0.0636"}
{"sequence": "AAAAAAGTAGGTGCTGATGCTGGCCGAAAA", "binding signal": "0.59 ± 0.0141"}
{"sequence": "AAAAAAGTCCATAAACTAAATTGGATAAAA", "binding signal": "0.525 ± 0.0495"}
{"sequence": "AAAAAACGTATTGATGTCTATTTCAAAAAA", "binding signal": "0.575 ± 0.0919"}
{"sequence": "AAAAAAAAGAGCCTGGGGGTTCGCATAAAA", "binding signal": "0.655 ± 0.0636"}
{"sequence": "AAAAAAGGCCGTTGGACCTCGGTCTAAAAA", "binding signal": "0.66 ± 0.0707"}
{"sequence": "AAAAAAACAGCTCGGTGCCACTGTGGAAAA", "binding signal": "0.61 ± 0.0424"}
{"sequence": "AAAAAATATCATTGTTACCGTTGCTAAAAA", "binding signal": "0.465 ± 0.12"}
{"sequence": "AAAAAACTGTCTGTCCTATATCACTTAAAA", "binding signal": "0.66 ± 0.099"}
